Some test systems named below: HCT-15 colon; HT29 colon; SNB-75 CNS; SNB-19 CNS; U251 CNS; PC-3 prostate; SK-MEL-5 melanoma; UACC-62 melanoma; LOX IMVI melanoma; SK-MEL-28 melanoma; SK-MEL-2 melanoma; EKVX NSCLC; SN12C renal; UO-31 renal; TK-10 renal; ACHN renal; CAKI-1 renal; A498 renal; CCRF-CEM leukemia; MOLT-4 leukemia.
Experiment in all cases: NCI-60 one-dose screen, 48 h (100 = growth as untreated, 0 = no growth, -100 = all killed)
What all share (settings): 10 µM unless noted

The panel holds about 83,000 compounds, 20% with a hit somewhere; the sample as a whole holds those more often.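 Compound tested at a single concentration for 48 hours in 96-well plates; a percent growth value below 10 was scored as active.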 A number with no mark means an inactive call. Active and inactive are the calls of the source.

Consider `CN(C)c1ccc(C(=NO)c2ccc(N(C)C)cc2)cc1`, for which the growth in the experiment on HCT-15 colon was 24.4%; in the experiment on HT29 colon, 5.39% (active); in the experiment with SNB-75 CNS, 53.6%; in the experiment with SNB-19 CNS it was 46.3%; with U251 CNS it was 28.1%; in the experiment on PC-3 prostate, 58%. Further, the growth is 14.5% in the experiment with SK-MEL-5 melanoma; 28.1% in the experiment with UACC-62 melanoma; 43.1% in the experiment on LOX IMVI melanoma; 56.3% in the experiment with SK-MEL-28 melanoma; -23% (active) in the experiment with SK-MEL-2 melanoma; 50.8% in the experiment on EKVX NSCLC. The growth in the experiment with SN12C renal is 45.5%; with UO-31 renal, 67.1%; in the experiment with TK-10 renal, 56.6%; with ACHN renal, 50.9%; in the experiment with CAKI-1 renal, 24.1%; in the experiment on A498 renal it was 31.3%. Also, the growth with CCRF-CEM leukemia was 38.3%.
Regarding `C/C(C=O)=C\c1ccc2c(c1)OCO2`, the growth in the experiment on HCT-15 colon was 108%; in the experiment on HT29 colon, 110%; in the experiment with SNB-75 CNS, 102%; in the experiment on SNB-19 CNS, 111%; in the experiment with U251 CNS it was 107%; with PC-3 prostate, 104%. Further, the growth with SK-MEL-5 melanoma was 105%; with UACC-62 melanoma, 105%; in the experiment with LOX IMVI melanoma, 96.7%; with SK-MEL-28 melanoma it was 124%; in the experiment with SK-MEL-2 melanoma, 109%; in the experiment with EKVX NSCLC it was 102%. For the same compound, the growth in the experiment on SN12C renal was 110%; in the experiment on UO-31 renal it was 102%; with TK-10 renal, 90.7%; with ACHN renal, 113%; in the experiment on CAKI-1 renal it was 107%; in the experiment on A498 renal it was 68%. Further, the growth in the experiment with CCRF-CEM leukemia is -5.12% (active); in the experiment on MOLT-4 leukemia it was 116%.
Consider `CC[C@H](CC[C@@H](C)[C@H]1CC[C@H]2[C@@H]3CC[C@@H]4CC(=O)/C(=C\c5ccncc5)C[C@]4(C)[C@H]3CC[C@]12C)C(C)C`, for which the growth was 102% with HCT-15 colon; 103% in the experiment on HT29 colon; 99.4% in the experiment on SNB-75 CNS; 99.2% with SNB-19 CNS; 96.3% in the experiment with U251 CNS; 92.6% in the experiment on PC-3 prostate. Also, the growth is 100% with SK-MEL-5 melanoma; 94.5% in the experiment with UACC-62 melanoma; 95.7% in the experiment on LOX IMVI melanoma; 107% in the experiment with SK-MEL-28 melanoma; 105% in the experiment with SK-MEL-2 melanoma; 99.6% in the experiment on EKVX NSCLC. For the same compound, the growth was 102% in the experiment on SN12C renal; 90.4% with UO-31 renal; 107% with TK-10 renal; 111% in the experiment on ACHN renal; 93.8% in the experiment with CAKI-1 renal; 83% in the experiment on A498 renal. Besides, the growth in the experiment on CCRF-CEM leukemia was 107%; with MOLT-4 leukemia, 104%.
Turning to `COc1cc2c3c(n(CCCCNCCCn4c5c(c6cc(OC)c(OC)cc6c4=O)C(=O)c4cc6c(cc4-5)OCO6)c(=O)c2cc1OC)-c1cc2c(cc1C3=O)OCO2`, the growth in the experiment with HCT-15 colon is 99.6%; in the experiment with HT29 colon, 93.3%; with SNB-75 CNS, 91%; in the experiment on SNB-19 CNS it was 102%; with U251 CNS it was 91.6%; in the experiment with PC-3 prostate, 93%. Also, the growth in the experiment on SK-MEL-5 melanoma is 102%; in the experiment with UACC-62 melanoma, 96.8%; with LOX IMVI melanoma, 95.2%; in the experiment on SK-MEL-28 melanoma, 109%; with SK-MEL-2 melanoma it was 114%; in the experiment on EKVX NSCLC, 90.3%. The growth in the experiment with SN12C renal is 102%; in the experiment with UO-31 renal, 84.1%; with TK-10 renal, 100%; in the experiment with ACHN renal, 95%; with CAKI-1 renal it was 93.3%; with A498 renal, 103%. Further, the growth in the experiment on CCRF-CEM leukemia is 101%.
`C=CC(=O)NCCOc1cccc(Nc2cc(NCCCNC(=O)C3CCC3)c(Br)cn2)c1`: the growth in the experiment on HCT-15 colon is 1.43% (active); with HT29 colon, -15.2% (active); in the experiment with SNB-75 CNS, -69.2% (active); with SNB-19 CNS, 5.36% (active); in the experiment with U251 CNS it was 0.984% (active); with PC-3 prostate, 5.12% (active). Also, the growth with SK-MEL-5 melanoma was -41.4% (active); in the experiment with UACC-62 melanoma, -34.7% (active); with LOX IMVI melanoma, -25.3% (active); with SK-MEL-28 melanoma, -11.9% (active); in the experiment on SK-MEL-2 melanoma, -43.8% (active); with EKVX NSCLC, -13.6% (active). The growth is 3.07% (active) with SN12C renal; -42.2% (active) in the experiment with UO-31 renal; -43.4% (active) with TK-10 renal; 7.24% (active) in the experiment on ACHN renal; -38.2% (active) in the experiment with CAKI-1 renal; -54% (active) with A498 renal. Besides, the growth is 1.92% (active) in the experiment with CCRF-CEM leukemia and -10.5% (active) in the experiment on MOLT-4 leukemia.
Turning to `CCC/C(=N\NC(N)=O)C(OC)OC`, the growth is 105% with HCT-15 colon; 97.8% in the experiment with HT29 colon; 67.9% in the experiment with SNB-75 CNS; 102% in the experiment on SNB-19 CNS; 92.3% in the experiment with U251 CNS; 97% in the experiment with PC-3 prostate. For the same compound, the growth with SK-MEL-5 melanoma was 100%; in the experiment on UACC-62 melanoma, 100%; in the experiment with LOX IMVI melanoma, 84.4%; in the experiment with SK-MEL-28 melanoma it was 96.4%; in the experiment with SK-MEL-2 melanoma, 104%; with EKVX NSCLC it was 111%. The growth is 107% with SN12C renal; 89.3% in the experiment on UO-31 renal; 85.3% in the experiment on TK-10 renal; 105% in the experiment on ACHN renal; 114% with CAKI-1 renal; 91.1% with A498 renal. For the same compound, the values for the growth in the experiment on CCRF-CEM leukemia and in the experiment with MOLT-4 leukemia were 106% and 121%, respectively.
Consider `CC(C)CCC[C@@H](C)C1CCC2C3CCC4=C/C(=N/OCCN(C)C)CC[C@]4(C)C3CC[C@@]21C` (some centres not stated), for which the growth is 98.3% in the experiment with HCT-15 colon; 78.7% in the experiment on HT29 colon; 80.5% in the experiment with SNB-75 CNS; 86.5% in the experiment on SNB-19 CNS; 79.2% with U251 CNS; 57.1% in the experiment on PC-3 prostate. In addition, the growth in the experiment with SK-MEL-5 melanoma was 99.3%; with UACC-62 melanoma it was 84.9%; in the experiment on LOX IMVI melanoma, 57.8%; in the experiment with SK-MEL-28 melanoma, 101%; in the experiment with SK-MEL-2 melanoma, 83.7%; with EKVX NSCLC it was 94.7%. Also, the growth with SN12C renal is 92.6%; in the experiment with UO-31 renal, 61.7%; with TK-10 renal, 70.4%; in the experiment with ACHN renal, 88.9%; with CAKI-1 renal, 79.9%; with A498 renal it was 80.8%. Also, the growth in the experiment on CCRF-CEM leukemia is 26.6%.
For the compound `COc1cccc(/C=C2\COc3ccc(O)cc3C2=O)c1`, the growth was 40.6% in the experiment on HCT-15 colon; 37.8% in the experiment with HT29 colon; 82.4% in the experiment with SNB-75 CNS; 65.6% in the experiment with SNB-19 CNS; 45.1% in the experiment on U251 CNS; 76.8% in the experiment with PC-3 prostate. Moreover, the growth is 96.6% in the experiment on SK-MEL-5 melanoma; 63.3% in the experiment with UACC-62 melanoma; 18.7% in the experiment with LOX IMVI melanoma; 108% in the experiment with SK-MEL-28 melanoma; 104% with SK-MEL-2 melanoma; 98.4% in the experiment on EKVX NSCLC. Further, the growth in the experiment with SN12C renal is 30.1%; in the experiment on UO-31 renal, 69.1%; with TK-10 renal, 101%; in the experiment on ACHN renal, 84.7%; in the experiment on CAKI-1 renal it was 80.4%; in the experiment with A498 renal, 104%. The growth was -0.603% (active) in the experiment on CCRF-CEM leukemia and 40.2% with MOLT-4 leukemia.

Values taken from PubChem BioAssay (NCI).
